Results from the supplement of paper PMC11732987, “Enantioselective OTUD7B fragment discovery through chemoproteomics screening and high-throughput optimisation” (Communications Chemistry, 2025).

How the values were obtained:
Test in all cases: log2 ratio of Biotin-Ahx-Ub-VS probe labelling (fragment/DMSO); higher = less target engagement (more negative = stronger competition), active = hit call of the paper (q ≤ 0.05, log2 ratio ≤ -1)
Settings in all cases: compound concentration: 200 uM; treatment time: 3 h
[1] = molecular target: T1, ALG13 (UniProt Q9NP73)
T1 sequence (whole entry): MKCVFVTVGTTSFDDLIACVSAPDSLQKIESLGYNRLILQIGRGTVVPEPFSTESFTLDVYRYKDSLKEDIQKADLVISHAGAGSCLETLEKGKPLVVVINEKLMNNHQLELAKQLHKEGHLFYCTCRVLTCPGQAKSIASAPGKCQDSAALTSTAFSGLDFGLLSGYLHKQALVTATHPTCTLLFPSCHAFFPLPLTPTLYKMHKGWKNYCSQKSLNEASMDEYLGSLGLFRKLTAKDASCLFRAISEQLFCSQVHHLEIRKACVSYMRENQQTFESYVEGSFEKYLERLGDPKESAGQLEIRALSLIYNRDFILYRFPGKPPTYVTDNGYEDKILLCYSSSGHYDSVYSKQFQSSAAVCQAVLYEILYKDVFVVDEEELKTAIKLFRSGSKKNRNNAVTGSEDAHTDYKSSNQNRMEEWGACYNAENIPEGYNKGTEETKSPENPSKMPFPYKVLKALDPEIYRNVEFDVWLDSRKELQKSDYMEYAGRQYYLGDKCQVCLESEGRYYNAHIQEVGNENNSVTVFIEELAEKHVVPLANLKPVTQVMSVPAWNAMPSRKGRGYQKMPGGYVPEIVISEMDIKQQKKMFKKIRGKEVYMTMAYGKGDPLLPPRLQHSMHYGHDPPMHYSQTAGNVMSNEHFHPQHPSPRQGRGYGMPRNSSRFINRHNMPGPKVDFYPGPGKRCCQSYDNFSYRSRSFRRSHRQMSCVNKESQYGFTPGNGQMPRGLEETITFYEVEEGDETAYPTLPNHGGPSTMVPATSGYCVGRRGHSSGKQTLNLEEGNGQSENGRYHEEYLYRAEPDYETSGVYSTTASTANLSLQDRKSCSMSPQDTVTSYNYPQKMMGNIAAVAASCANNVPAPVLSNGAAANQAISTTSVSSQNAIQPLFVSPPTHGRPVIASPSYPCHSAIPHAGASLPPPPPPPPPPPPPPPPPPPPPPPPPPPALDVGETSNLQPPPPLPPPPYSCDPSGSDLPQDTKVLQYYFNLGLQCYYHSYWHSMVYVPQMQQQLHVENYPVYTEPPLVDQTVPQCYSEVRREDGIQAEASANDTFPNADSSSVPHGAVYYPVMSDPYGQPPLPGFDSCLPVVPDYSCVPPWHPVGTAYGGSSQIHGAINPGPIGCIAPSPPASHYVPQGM
In short: (§1)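 Lysate from HEK293T cells, 495 µg per sample in Tris/CHAPS/IGEPAL buffer with protease inhibitors, was treated for 3 h in triplicate with fragment at 200 µM or vehicle. Biotin-Ahx-Ub-VS was next added at 0.5 µM final for 1 h. The labelled DUBs were enriched with NeutrAvidin, digested with LysC and trypsin, and run by diaPASEF LC-MS/MS, with values given as average log2 fragment/vehicle ratios by unpaired t-test on global-median-normalised Spectronaut quantities of proteins with ≥2 unique peptides.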

[2] = molecular target: ATXN3 (UniProt P54252)
ATXN3, sequence (P54252 whole entry): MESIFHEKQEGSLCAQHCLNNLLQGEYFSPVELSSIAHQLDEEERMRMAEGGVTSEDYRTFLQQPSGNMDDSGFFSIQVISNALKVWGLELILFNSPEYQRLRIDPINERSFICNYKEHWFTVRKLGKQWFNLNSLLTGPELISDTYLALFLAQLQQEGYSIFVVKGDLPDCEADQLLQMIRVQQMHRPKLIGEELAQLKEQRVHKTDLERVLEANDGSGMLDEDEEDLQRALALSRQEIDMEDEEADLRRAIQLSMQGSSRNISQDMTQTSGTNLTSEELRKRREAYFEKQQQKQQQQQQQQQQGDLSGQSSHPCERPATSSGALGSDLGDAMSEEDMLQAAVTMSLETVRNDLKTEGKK
In short: as §1

[3] = molecular target: T2, BAP1 (UniProt Q92560)
T2 sequence (whole entry): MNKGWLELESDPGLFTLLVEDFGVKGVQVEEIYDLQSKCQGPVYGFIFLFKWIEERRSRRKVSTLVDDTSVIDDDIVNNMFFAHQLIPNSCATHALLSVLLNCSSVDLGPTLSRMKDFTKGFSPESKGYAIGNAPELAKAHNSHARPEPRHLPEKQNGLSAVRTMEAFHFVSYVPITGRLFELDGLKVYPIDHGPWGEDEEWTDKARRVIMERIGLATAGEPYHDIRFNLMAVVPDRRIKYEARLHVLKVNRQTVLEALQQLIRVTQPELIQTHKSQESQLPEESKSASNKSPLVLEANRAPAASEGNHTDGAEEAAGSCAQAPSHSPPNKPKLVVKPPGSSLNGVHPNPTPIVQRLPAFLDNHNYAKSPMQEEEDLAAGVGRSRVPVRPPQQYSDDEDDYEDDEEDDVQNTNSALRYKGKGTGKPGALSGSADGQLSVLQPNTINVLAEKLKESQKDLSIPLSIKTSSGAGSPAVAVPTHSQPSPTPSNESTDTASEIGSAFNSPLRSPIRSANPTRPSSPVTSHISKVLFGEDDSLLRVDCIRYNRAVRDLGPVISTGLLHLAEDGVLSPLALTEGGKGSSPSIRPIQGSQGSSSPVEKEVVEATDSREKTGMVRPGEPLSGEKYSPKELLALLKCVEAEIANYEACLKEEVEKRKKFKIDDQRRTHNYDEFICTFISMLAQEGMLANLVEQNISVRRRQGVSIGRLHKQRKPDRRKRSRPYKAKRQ
In short: as §1

[4] = molecular target: EIF3F (UniProt O00303)
EIF3F, sequence (O00303 whole entry): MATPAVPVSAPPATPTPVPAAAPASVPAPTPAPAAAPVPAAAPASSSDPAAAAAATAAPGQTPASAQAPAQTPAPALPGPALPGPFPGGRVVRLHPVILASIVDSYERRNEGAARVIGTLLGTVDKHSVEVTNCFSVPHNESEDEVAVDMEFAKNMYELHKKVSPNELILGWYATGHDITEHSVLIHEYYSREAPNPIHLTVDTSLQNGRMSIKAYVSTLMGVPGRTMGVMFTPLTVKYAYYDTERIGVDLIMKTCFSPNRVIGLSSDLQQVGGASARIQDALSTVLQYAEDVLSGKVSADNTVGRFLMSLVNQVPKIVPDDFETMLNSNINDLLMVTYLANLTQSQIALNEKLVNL
In short: as §1

[5] = molecular target: EIF3H (UniProt O15372)
EIF3H, sequence (O15372 whole entry): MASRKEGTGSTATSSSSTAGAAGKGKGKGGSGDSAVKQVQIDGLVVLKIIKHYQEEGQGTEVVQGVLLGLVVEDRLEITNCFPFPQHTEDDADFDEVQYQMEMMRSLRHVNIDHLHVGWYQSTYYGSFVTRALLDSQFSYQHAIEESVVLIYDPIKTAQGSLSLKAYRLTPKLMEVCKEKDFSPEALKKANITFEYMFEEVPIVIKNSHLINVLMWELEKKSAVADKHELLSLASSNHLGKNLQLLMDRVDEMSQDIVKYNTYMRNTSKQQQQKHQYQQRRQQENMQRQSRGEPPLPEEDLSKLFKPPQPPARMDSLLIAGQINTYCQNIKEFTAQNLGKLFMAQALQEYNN
In short: as §1

[6] = molecular target: T3, FAM105A (UniProt Q9NUU6)
T3 sequence (whole entry): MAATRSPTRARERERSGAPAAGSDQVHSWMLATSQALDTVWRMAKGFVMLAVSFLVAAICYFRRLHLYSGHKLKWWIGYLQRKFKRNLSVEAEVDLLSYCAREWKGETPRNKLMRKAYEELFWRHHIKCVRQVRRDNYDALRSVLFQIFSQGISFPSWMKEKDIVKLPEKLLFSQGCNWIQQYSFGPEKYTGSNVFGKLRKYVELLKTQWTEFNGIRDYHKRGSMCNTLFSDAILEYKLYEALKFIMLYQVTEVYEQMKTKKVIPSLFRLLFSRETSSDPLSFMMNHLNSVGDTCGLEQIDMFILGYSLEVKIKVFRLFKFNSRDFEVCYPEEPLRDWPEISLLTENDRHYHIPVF
In short: as §1

[7] = molecular target: OTUB1 (UniProt Q96FW1)
OTUB1, sequence (Q96FW1 whole entry): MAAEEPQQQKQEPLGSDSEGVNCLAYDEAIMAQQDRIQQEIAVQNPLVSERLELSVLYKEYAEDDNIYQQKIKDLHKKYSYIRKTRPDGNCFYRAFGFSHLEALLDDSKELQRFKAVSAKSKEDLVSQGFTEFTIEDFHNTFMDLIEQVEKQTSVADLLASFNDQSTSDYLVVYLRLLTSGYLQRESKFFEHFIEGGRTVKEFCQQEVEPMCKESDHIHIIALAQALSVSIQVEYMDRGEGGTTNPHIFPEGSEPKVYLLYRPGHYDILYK
In short: as §1

[8] = molecular target: T4, OTUD4 (UniProt Q01804)
T4 sequence (whole entry): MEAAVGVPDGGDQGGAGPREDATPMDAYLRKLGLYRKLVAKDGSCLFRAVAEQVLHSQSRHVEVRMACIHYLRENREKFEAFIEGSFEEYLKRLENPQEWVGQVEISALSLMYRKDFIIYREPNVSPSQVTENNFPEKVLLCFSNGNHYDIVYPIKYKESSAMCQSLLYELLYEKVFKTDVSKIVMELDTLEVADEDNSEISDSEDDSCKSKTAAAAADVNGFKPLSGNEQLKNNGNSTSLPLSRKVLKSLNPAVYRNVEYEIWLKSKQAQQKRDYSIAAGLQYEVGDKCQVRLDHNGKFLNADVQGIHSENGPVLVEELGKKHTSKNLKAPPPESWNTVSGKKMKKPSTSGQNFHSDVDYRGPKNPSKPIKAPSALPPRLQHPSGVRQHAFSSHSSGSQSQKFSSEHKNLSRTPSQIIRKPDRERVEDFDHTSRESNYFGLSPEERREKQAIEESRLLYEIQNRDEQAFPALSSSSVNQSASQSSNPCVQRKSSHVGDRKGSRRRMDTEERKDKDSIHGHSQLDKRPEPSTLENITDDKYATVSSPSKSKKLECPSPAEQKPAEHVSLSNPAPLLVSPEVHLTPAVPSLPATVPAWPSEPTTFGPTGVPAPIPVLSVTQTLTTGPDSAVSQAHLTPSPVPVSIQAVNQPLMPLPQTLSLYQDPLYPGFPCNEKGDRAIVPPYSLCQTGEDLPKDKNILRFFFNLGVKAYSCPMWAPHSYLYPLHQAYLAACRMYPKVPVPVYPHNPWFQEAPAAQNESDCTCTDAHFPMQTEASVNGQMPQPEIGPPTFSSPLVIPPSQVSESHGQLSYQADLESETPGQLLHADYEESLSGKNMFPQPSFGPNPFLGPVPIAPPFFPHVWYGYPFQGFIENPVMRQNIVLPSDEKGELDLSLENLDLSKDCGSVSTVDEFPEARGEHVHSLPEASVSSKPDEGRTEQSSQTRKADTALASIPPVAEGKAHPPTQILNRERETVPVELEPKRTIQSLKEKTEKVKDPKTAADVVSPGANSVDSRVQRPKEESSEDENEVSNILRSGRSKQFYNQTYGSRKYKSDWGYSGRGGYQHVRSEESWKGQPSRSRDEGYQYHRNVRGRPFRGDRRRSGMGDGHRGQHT
In short: as §1

[9] = molecular target: T5, OTUD5 (UniProt Q96G74)
T5 sequence (whole entry): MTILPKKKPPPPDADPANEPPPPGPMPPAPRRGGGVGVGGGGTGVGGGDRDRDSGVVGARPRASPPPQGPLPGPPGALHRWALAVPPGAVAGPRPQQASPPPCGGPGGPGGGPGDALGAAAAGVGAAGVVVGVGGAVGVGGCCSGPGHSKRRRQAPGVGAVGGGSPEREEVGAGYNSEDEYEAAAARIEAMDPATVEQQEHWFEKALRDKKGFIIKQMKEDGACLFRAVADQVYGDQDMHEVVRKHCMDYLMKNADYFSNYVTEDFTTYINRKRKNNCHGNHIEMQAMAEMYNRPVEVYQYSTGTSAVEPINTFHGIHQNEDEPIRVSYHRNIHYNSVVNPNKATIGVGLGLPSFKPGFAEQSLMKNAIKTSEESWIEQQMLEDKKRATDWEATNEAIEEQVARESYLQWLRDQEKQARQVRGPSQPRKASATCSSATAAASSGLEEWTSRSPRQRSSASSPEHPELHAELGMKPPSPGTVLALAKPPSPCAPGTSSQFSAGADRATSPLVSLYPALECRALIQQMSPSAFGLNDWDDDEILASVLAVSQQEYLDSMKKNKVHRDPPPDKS
In short: as §1

Measured: log2 ratio of Biotin-Ahx-Ub-VS probe labelling

O=C(CCl)N(C1=CCCCC1)C1CC1
inactive: [1] 0.101 | [2] -0.0892 | [3] -0.204 | [4] -0.311 | [5] 0.314 | [6] 0.173 | [7] -0.159 | [8] 0.037 | [9] -0.182
